In the library only some 7.3% were active in any assay of this set; here they are far more common.
FLuc counter = qHTS profiling assay for firefly luciferase inhibitor/activator using purifed enzyme and Km concentrations of substrates (counterscreen for miR-21 project) | purified FLuc, Km substrates, luminescence inhibition | Potency, µM (series often up to 57.5 µM), inactives show at the top dose activity change, negative = inhibition, actives largely listed as inhibitors | hit rate 6.9% among 360,000;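 note: plate controls were vehicle for no effect and reference inhibitor for full effect; nearly all actives have a fitted effect of over 55% in size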
Target sequence (P08659 whole entry, looked up): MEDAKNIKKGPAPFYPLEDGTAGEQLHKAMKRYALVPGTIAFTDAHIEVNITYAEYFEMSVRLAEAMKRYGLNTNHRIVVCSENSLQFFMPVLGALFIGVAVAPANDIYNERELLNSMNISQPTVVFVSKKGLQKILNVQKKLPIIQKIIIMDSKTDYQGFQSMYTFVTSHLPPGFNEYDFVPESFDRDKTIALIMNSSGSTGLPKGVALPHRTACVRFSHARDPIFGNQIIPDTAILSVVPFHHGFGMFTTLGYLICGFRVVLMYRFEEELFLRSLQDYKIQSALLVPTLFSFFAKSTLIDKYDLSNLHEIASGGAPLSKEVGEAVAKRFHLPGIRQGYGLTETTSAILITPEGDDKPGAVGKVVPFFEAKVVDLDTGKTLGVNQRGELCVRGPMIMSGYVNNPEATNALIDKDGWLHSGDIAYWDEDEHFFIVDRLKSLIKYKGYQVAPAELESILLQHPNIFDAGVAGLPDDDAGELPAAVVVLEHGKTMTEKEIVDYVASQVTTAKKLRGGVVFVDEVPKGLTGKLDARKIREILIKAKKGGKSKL
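Purified P. pyralis luciferase (10nM final) with 10uM D-luciferin and 10uM ATP (Km levels) in 50mM Tris acetate pH 7.5, 10mM Mg acetate, 0.01% Tween-20, 0.05% BSA; qHTS 6-point titration, ~60 µM downward; luminescence read.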
Rab9 promoter act = qHTS Assay for Rab9 Promoter Activators. Huh7 Rab9 promoter-luciferase reporter, luminescence, 24 h. Potency, µM (titrated, usually from 9.22 µM), without a hit: at the top dose activation, negative = inhibition, hits mostly activators. hit rate 2.8% among 320,000. AID 485297, 2010; note: % of control where 0% means no effect; nearly all actives have a fitted effect of over 60% in size
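Rab9 promoter-driven luciferase in stably transfected Huh7 cells; 1500 cells/well rested 2 h, exposed to compound in DMSO for 24 h at 37 °C, 5% CO2. Luminescence read 10 min after adding luciferase reagent at ambient temperature.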
SMN2 splice enh = qHTS Assay for Enhancers of SMN2 Splice Variant Expression | HEK293 SMN2-luciferase splicing reporter, luminescence, 30-36 h | Potency, µM (doses to about 46.1 µM), for the others: at the top dose activity change, positive = activation, most hits filed as activators | hit rate 2.8% among 210,000 | AID 1458, 2008; note: % of control where 0% means no effect; nearly all actives have a fitted effect of over 55% in size
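HEK293 cells carry an SMN2 minigene-luciferase reporter in which exon 7 inclusion puts luciferase in frame. Cells were seeded at 2000 cells/well, attached for 10-12 hours, then exposed to compounds for 30-36 hours at 37C before ONE-Glo luminescence.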
uPA generation = qHTS for Inhibitors of Cell Surface uPA Generation; cell surface uPA generation assay, qHTS; Potency, µM (top dose mostly 38.3 µM), for the others: at the highest dose activity change, negative = inhibition, hits mostly inhibitors; hit rate 0.31% among 330,000; AID 540303, 2011; active = well fitted inhibition curve with a large enough effect; inconclusive = small, poorly fitted or top-dose-only effect; inactive = no such curve, though single readings can be large or run the other way; tested in mouse RAW 264.7 cells; note: % is set by controls: 0 for no effect and ±100 for the full control effect; nearly all actives have a fitted effect of over 55% in size
NPC1 prom act = qHTS Assay for NPC1 Promoter Activators. Huh7 NPC1 promoter luciferase reporter, 24 h. Potency, µM (top dose mostly 9.22 µM), without a hit: top-dose activation, actives largely listed as activators. hit rate 2.4% among 320,000; note: % of control where 0% means no effect; nearly all actives have a fitted effect of over 60% in size
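Luminescence read-out of NPC1 promoter-driven luciferase in stably transfected Huh7 cells; compounds delivered in DMSO and left 24 h at 37C, 5% CO2, qHTS titration format.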
ELG1 genotox = qHTS screen for small molecules that induce genotoxicity in human embryonic kidney (HEK293T) cells expressing luciferase-tagged ELG1; hit rate 1.3% among 330,000; HEK293T ELG1-luciferase reporter, luminescence, 16 h; Potency, µM (series often up to 46 µM), for inactives: at the top dose activity change, positive = activation, most hits filed as activators; AID 504466, 2011; note: % of control where 0% means no effect; nearly all actives have a fitted effect of over 60% in size
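16 hr compound incubation (37 °C, 5% CO2) of HEK293T cells carrying luciferase-tagged ELG1; luciferase then measured by ONE-Glo luminescence after 30 min at RT.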
The depositor's hits bear a star; ? = inconclusive; / = no result shown; [ ] = another dose, or the depositor's remark. Unless noted, calls come from the whole dose curve; as a rule, active = well fitted curve in the direction sought with a large enough effect; inconclusive = small, poorly fitted or top-dose-only effect, or another doubt; inactive = no such curve, though single readings can be large; an effect the other way counts as inactive or inconclusive. Potency is the fitted concentration of half-maximal effect.

SMILES	FLuc counter	Rab9 promoter act	SMN2 splice enh	uPA generation	NPC1 prom act	ELG1 genotox
O=C(OCC(=O)C12CC3CC(CC(C3)C1)C2)c1ccc(O)cc1O	19µM*	18%	/	1%	6%	23µM*
CC[n+]1c(C)sc2sc3ccccc3c21	?	-31%	/	/	-11%	0%
C=CCc1cccc(C=Nc2c[nH]c(=O)[nH]c2=O)c1O	5%	2%	/	1%	1%	-3%
O=C(Nc1cccc(F)c1)c1ccc2c(c1)N(Cc1ccccc1)C(=O)c1ccccc1S2(=O)=O	-1%	/	-7%	/	/	/
CCc1ccc(CNC(=O)C(=O)NCC2CCCO2)cc1 (stereo not given)	-1%	-7%	/	-2%	-1%	3%
Nc1ccccc1C#Cc1ccccc1	6.7µM*	26%	32%	?	?	?
COC(=O)/C=C1/SC(=NC(=O)c2ccc(OC)cc2)NC1=O	27µM*	1%	/	-14%	0%	3%
Oc1c(CNc2ccccc2)cc(COCc2ccccc2)c2cccnc12	0%	-15%	/	?	-14%	-1%
Cc1ccn2c(CN3CCOCC3)c(-c3ccccc3)nc2c1	?	?	20µM*	-3%	19%	20%
Cc1cccc(C(=O)Nc2ccccc2C(=O)OCC(=O)Nc2ccc(C#N)cc2)c1	?	13%	16µM*	2%	11%	?
COc1cccc(NC(=O)CCC(=O)Nc2cccc(OC)c2)c1	-1%	6%	-14%	-1%	2%	2%
Brc1ccccc1-n1ncc2c1ncn1nc(Cc3ccccc3)nc21	17µM*	/	22%	/	/	/
CCCOc1ccc(-c2nc3ccccc3c(=O)o2)cc1	0.67µM*	/	16µM*	/	/	/
CC(C)(C)c1ccc(C(=O)Nc2ccc(C(=O)OCc3cc(=O)n4ccsc4n3)cc2)cc1	-2%	/	/	/	/	/
COC(=O)C1(C(=O)OC)CC2=CC(CC2=O)Cc2ccccc2[C@@H]1C[N+](=O)[O-] (stereo not given in full)	/	/	3%	/	/	/
CC(C)(C)OC(=O)N1CCC(c2c(C(=O)N3CCN(C(=O)c4ccco4)CC3)cnn2-c2ccccc2Cl)CC1	-4%	/	/	/	/	/
Cc1ccc(NC(=O)c2cnc(SCC(=O)NCC3CCCO3)n(C)c2=O)cc1C (stereo not given)	4.8µM*	?	/	-6%	?	21µM*
N#Cc1ccccc1N=Cc1ccc(Br)cc1	1.5µM*	0%	-2%	1%	0%	3%
CCOc1ccc(N2CC(NC(=O)c3ccc(Cl)cc3)CC2=O)cc1 (stereo not given)	4%	/	/	/	/	/
CNC(=O)c1c(NC(=O)c2ccco2)sc2c1CCC2	?	?	/	-7%	14%	-1%
O=C(Nc1ccc(-c2csc(Nc3ccc(Cl)cc3)n2)cc1)c1ccccc1	/	/	/	-23%	/	8%
COc1ccc(Cn2c(C3CC3)nc3ccc(NC(C)=O)cc3c2=O)cc1	11µM*	1.6µM*	11µM*	-6%	2.2µM*	?
CCOc1ccc(-c2cc(CCCC(=O)NCCc3ccc(OC)c(OC)c3)no2)cc1	11µM*	/	-62%	/	/	/
CC(NC(=O)C1CCN(C(=O)c2ccc(-n3ccc4ccccc43)s2)CC1)c1ccccc1 (stereo not given)	13µM*	/	/	/	/	/
CC(=O)N1N=C(c2ccccc2)CC1c1ccc(F)cc1 (stereo not given)	2%	-2%	/	13%	-4%	0%
SMILES	FLuc counter	Rab9 promoter act	SMN2 splice enh	uPA generation	NPC1 prom act	ELG1 genotox
COc1ccccc1N1C(=O)CC(N2CCN(c3ccc(Cl)cc3)CC2)C1=O (stereo not given)	0%	0%	/	-2%	0%	-5%
CC(=O)Nc1ccc(-c2cn3ccsc3n2)cc1	12µM*	1.4µM*	10µM*	-1%	1.6µM*	5.8µM*
c1ccc(COc2ccc(OCCn3cncn3)cc2)cc1	9.5µM*	3.2µM*	11µM*	3%	2.5µM*	9.2µM*
COc1ccc(CNC(=O)CSc2nc3ccsc3c(=O)n2Cc2ccccc2Cl)cc1	-7%	/	-3%	/	/	/
O=C(Nc1ccc(NC(=O)c2cccc([N+](=O)[O-])c2)cc1)c1cccc([N+](=O)[O-])c1	-18%	15%	/	-18%	16%	13%
O=c1c2c(nc3cc(-c4ccc(F)cc4)[nH]n13)CCC2	8.5µM*	3.2µM*	7.1µM*	0%	2.5µM*	18µM*
Cc1ccc(OCC(=O)Nc2ccc(Cl)cc2)c([N+](=O)[O-])n1	/	?	/	-66%	2.8µM*	?
COC(=O)C1=C(CN2CCc3ccccc32)NC(=O)NC1c1cc(C)ccc1C (stereo not given)	0%	-9%	4.5µM*	-8%	2%	-3%
Nc1nc(Cc2ccccc2)nc(Cc2ccccc2)c1-c1ccccc1	/	/	-6%[9.22 µM]	/	/	/
C=CCN1C(=O)/C(=C\c2cccc(OC(=O)c3ccco3)c2)SC1=S	0%	1%	/	0%	-9%	16%
O=C(Nc1ccc(OC(F)(F)F)cc1)C(NS(=O)(=O)c1cccc2nsnc12)c1ccccc1 (stereo not given)	?	/	-26%	/	/	/
C=CCC1(O)CCOc2ccccc21 (stereo not given)	/	/	-3%	/	/	/
Oc1ccccc1-c1cc(-c2ccccc2)n[nH]1	/	/	/	10%	/	?
O=C(NCc1cccs1)Nc1ccc(Cl)cc1	?	?	10µM*	-6%	?	11%
COc1ccc(-c2cc(C(=O)NCC3CCCO3)c3cc(C)ccc3n2)cc1 (stereo not given)	2.1µM*	21%	?	-12%	16%	3%
Fc1ccc(-c2csc(N3CCC(c4ccccc4)C3)n2)cc1 (stereo not given)	2.4µM*	3.5µM*	?	-4%	3.2µM*	17%
CCNc1nc(-c2ccc(Cl)cc2)cs1	3.4µM*	2.2µM*	27%	0%	3.5µM*	?
COc1ccc2nc(NC(=O)Cc3ccc(OC)c(S(=O)(=O)N4CCOCC4)c3)sc2c1	24µM*	7%	-23%	4%	11%	-1%
CCc1nnc(NC(=O)CC(=O)Nc2ccccc2C(=O)O)s1	15µM*	?	-11%	/	18%	1%
O=C(CN1C(=O)c2ccccc2C1=O)N1CCN=C1c1ccccc1	-3%	0%	/	4%	-1%	5%
Cc1ccc2oc(=O)c3cc(C(=O)Nc4ccc(F)cc4F)sc3c2c1	0%	/	-3%	/	/	/
O=C(Nc1cccn(Cc2c(F)cccc2Cl)c1=O)NC1CCCCC1	13µM*	-18%	/	11µM*	-24%	-2%
NC(=O)c1cc([N+](=O)[O-])ccc1NCc1cccc2ccccc12	-12%	-3%	/	?	-3%	4%
COc1ccc(NC(=O)C2CCCN(C(=O)c3cnn(-c4ccccc4)c3-n3cccc3)C2)cc1 (stereo not given)	-12%	/	-14%	/	/	/
C[n+]1cc[nH]c1SCC(=O)c1ccccc1	24µM*	?	21%	5%	?	18µM*

Screening results (PubChem BioAssay)
